The source of these data is ChEMBL document CHEMBL2218924, “A broad activity screen in support of a chemogenomic map for kinase signalling research and drug discovery” (Biochem J, 2013).

For assay [1], the target named is Insulin receptor (Homo sapiens) (UniProt P06213). As to conditions: at 10 µM.
For assay [2] the target is unchanged. As to conditions: at 1 µM.
For assay [3] the target is unchanged. Conditions: at 10 µM. The source holds these as a separate data set.
Assay [4] addresses Interleukin-1 receptor-associated kinase 1 (Homo sapiens) (UniProt P51617). Conditions: at 1 µM.
Assay [5] has the same target. Conditions: at 10 µM.
The target of assay [6] is T1, Interleukin-1 receptor-associated kinase 4 (Homo sapiens) (UniProt Q9NWZ3).
T1 sequence (whole entry): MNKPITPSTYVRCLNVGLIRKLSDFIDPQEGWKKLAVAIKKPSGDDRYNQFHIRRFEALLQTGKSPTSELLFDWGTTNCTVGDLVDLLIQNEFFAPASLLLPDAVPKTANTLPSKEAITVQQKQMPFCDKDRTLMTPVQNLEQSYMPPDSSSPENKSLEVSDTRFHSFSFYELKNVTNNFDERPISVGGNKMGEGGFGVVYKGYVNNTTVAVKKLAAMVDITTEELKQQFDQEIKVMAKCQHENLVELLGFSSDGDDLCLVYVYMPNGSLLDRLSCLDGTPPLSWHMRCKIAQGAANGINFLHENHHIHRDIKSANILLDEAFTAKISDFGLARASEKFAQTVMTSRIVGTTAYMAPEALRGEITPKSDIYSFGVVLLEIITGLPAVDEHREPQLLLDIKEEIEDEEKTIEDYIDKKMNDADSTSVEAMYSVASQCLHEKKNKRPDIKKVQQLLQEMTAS
As to conditions: at 1 µM.

For assay [7], the target named is T1, Interleukin-1 receptor-associated kinase 4 (Homo sapiens). Conditions: at 10 µM.
The target in assay [8] is Insulin receptor-related protein (Homo sapiens) (UniProt P14616). Conditions: at 1 µM.
Insulin receptor-related protein (Homo sapiens), sequence (P14616 27-742 limits assumed): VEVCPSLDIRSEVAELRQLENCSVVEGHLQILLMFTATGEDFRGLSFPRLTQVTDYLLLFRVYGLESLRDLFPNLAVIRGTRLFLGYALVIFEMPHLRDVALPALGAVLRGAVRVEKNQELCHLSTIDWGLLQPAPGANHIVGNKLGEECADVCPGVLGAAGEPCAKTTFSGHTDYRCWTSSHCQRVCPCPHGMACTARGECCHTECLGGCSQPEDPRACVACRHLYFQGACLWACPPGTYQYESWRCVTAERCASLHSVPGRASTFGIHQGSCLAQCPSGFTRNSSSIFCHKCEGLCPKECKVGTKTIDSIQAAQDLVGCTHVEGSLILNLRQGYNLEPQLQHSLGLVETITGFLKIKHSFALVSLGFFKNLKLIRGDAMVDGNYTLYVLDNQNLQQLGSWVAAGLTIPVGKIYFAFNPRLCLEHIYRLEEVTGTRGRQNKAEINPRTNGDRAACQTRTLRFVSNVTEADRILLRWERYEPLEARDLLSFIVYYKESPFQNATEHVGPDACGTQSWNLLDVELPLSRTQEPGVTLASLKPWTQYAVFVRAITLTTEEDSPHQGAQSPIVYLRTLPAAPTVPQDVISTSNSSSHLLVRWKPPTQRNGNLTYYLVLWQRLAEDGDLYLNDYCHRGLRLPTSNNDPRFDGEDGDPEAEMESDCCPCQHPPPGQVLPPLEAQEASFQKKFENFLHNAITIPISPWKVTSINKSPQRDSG
Insulin receptor-related protein (Homo sapiens), sequence (P14616 747-1297 limits assumed): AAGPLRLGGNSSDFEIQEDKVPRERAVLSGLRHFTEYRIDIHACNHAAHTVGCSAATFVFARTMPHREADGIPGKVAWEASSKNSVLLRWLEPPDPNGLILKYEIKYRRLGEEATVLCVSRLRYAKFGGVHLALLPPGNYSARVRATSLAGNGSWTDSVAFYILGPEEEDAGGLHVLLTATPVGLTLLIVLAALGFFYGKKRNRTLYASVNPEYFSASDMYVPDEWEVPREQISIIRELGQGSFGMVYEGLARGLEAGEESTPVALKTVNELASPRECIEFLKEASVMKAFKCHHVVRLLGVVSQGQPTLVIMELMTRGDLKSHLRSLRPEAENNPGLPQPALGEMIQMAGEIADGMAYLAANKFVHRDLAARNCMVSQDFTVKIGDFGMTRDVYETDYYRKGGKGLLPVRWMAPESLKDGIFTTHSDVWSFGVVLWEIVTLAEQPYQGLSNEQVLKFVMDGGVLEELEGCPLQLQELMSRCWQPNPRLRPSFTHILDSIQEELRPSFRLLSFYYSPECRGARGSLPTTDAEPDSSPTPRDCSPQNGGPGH
Assay [9] shares this target. Conditions: at 10 µM.
The target in assay [10] is T2, Tyrosine-protein kinase ITK/TSK (Homo sapiens) (UniProt Q08881).
T2 sequence (whole entry): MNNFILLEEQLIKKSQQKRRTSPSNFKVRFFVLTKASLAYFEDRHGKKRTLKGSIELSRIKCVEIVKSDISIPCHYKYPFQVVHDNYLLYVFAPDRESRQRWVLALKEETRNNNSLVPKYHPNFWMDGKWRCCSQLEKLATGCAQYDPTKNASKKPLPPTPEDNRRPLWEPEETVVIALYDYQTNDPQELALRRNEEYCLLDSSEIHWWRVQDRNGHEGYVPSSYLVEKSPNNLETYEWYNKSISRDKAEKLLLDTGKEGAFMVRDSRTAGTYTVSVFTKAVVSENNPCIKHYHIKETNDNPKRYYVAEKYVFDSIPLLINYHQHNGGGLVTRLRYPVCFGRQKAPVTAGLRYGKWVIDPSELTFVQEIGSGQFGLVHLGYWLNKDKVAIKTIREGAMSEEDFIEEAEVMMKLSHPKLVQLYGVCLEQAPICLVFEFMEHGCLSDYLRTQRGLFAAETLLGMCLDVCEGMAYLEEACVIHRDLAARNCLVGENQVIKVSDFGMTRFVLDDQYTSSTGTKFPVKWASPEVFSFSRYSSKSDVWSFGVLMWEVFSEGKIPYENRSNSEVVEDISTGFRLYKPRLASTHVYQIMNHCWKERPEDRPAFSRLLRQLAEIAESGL
Conditions: at 1 µM.

Assay [11] has as its target T2, Tyrosine-protein kinase ITK/TSK (Homo sapiens). Conditions: at 10 µM.
Assay [12] concerns the target Tyrosine-protein kinase JAK2 (Homo sapiens) (UniProt O60674). As to conditions: at 1 µM.
Assay [13] has the same target. As to conditions: at 10 µM.
Assay [14] concerns the target T3, Tyrosine-protein kinase JAK3 (Homo sapiens) (UniProt P52333).
T3 sequence (whole entry): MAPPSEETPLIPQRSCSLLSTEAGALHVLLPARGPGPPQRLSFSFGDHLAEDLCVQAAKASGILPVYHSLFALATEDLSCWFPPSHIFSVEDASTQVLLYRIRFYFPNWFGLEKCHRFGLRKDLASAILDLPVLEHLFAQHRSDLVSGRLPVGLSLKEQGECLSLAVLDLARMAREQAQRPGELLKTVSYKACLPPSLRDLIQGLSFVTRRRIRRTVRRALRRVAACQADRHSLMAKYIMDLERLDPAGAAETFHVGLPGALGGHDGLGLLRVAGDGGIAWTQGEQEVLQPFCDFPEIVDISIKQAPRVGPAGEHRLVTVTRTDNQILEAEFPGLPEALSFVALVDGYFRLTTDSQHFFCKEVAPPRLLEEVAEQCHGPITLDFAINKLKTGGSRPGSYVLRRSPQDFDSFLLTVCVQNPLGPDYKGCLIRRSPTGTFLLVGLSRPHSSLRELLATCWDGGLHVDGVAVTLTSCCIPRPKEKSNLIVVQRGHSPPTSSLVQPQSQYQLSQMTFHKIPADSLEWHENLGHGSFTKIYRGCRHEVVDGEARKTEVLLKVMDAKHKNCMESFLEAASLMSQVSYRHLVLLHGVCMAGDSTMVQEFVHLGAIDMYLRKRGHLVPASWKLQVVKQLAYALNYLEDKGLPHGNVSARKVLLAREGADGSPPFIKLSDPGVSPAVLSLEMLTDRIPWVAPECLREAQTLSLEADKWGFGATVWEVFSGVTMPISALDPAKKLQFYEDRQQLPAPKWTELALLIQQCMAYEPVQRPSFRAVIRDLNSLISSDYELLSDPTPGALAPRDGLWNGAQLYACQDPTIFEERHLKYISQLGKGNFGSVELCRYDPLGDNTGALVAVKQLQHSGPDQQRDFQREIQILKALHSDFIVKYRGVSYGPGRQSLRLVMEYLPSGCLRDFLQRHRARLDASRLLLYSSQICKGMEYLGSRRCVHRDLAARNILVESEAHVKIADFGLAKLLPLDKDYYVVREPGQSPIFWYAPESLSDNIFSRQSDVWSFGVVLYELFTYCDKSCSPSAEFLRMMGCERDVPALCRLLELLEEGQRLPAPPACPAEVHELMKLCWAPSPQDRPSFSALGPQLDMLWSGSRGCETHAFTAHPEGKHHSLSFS
Conditions: at 1 µM.

The target in assay [15] is T3, Tyrosine-protein kinase JAK3 (Homo sapiens). As to conditions: at 10 µM.
Assay [16] deals with Mitogen-activated protein kinase 8 (Homo sapiens) (UniProt P45983). As to conditions: at 1 µM.
Mitogen-activated protein kinase 8 (Homo sapiens), sequence (P45983 whole entry): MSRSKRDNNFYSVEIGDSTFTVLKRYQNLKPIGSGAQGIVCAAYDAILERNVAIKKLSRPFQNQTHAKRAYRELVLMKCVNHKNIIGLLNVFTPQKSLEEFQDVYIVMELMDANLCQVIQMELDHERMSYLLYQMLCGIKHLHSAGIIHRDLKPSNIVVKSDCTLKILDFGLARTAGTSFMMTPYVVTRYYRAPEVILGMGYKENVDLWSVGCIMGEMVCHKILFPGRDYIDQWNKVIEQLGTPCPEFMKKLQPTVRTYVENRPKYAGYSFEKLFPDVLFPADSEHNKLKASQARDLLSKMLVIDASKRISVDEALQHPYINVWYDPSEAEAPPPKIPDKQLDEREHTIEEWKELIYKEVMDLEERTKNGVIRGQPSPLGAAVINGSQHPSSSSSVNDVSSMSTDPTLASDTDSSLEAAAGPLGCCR
Assay [17] shares this target. Conditions: at 10 µM.
Assay [18] deals with Mitogen-activated protein kinase 9 (Homo sapiens) (UniProt P45984). Conditions: at 1 µM.
Mitogen-activated protein kinase 9 (Homo sapiens), sequence (P45984 whole entry, looked up): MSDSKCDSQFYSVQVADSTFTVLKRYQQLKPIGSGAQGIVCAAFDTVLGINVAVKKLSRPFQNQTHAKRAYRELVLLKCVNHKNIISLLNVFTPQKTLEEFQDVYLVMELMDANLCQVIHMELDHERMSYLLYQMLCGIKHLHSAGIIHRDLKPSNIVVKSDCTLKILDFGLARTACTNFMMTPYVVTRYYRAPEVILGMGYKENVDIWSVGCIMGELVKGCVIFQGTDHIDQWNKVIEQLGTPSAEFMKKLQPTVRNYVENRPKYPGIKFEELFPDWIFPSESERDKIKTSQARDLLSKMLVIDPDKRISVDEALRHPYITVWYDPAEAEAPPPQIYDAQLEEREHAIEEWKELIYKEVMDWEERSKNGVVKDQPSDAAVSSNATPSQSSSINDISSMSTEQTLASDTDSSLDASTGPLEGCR
Assay [19] shares this target. As to conditions: at 10 µM.
In assay [20] the target is Mitogen-activated protein kinase 10 (Homo sapiens) (UniProt P53779). As to conditions: at 1 µM.
Mitogen-activated protein kinase 10 (Homo sapiens), sequence (P53779 whole entry): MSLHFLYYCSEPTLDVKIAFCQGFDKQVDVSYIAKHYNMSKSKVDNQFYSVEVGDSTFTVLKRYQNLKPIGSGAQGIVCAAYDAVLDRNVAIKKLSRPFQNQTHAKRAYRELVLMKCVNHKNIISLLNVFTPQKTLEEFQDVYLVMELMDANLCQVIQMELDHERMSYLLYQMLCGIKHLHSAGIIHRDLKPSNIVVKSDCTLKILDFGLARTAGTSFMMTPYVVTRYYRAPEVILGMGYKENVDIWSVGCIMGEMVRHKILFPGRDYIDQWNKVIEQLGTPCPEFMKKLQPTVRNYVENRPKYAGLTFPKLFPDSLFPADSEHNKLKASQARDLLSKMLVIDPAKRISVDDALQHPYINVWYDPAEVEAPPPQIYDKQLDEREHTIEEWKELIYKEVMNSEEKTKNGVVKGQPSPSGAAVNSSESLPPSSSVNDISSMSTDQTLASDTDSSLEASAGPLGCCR

Insulin receptor (Homo sapiens), sequence (P06213 28-758 limits assumed): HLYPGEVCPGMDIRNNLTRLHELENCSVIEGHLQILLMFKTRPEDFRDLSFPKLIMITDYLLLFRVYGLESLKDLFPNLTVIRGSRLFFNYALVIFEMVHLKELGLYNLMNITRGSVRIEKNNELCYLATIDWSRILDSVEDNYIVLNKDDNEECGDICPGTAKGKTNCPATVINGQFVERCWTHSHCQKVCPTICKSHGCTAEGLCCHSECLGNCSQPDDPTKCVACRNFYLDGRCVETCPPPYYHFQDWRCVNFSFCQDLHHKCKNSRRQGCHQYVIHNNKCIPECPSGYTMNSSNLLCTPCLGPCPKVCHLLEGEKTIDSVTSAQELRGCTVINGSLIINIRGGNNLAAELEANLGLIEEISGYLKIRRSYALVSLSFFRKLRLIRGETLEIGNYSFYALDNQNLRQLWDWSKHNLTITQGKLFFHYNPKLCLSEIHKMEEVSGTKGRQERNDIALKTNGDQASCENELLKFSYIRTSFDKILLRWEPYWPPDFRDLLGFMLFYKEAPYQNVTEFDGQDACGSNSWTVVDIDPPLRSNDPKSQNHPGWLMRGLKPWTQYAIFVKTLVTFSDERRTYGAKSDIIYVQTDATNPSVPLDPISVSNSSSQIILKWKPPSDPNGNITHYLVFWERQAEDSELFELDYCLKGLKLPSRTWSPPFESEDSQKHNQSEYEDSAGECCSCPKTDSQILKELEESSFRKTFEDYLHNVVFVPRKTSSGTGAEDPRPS
Insulin receptor (Homo sapiens), sequence (P06213 763-1382 limits assumed): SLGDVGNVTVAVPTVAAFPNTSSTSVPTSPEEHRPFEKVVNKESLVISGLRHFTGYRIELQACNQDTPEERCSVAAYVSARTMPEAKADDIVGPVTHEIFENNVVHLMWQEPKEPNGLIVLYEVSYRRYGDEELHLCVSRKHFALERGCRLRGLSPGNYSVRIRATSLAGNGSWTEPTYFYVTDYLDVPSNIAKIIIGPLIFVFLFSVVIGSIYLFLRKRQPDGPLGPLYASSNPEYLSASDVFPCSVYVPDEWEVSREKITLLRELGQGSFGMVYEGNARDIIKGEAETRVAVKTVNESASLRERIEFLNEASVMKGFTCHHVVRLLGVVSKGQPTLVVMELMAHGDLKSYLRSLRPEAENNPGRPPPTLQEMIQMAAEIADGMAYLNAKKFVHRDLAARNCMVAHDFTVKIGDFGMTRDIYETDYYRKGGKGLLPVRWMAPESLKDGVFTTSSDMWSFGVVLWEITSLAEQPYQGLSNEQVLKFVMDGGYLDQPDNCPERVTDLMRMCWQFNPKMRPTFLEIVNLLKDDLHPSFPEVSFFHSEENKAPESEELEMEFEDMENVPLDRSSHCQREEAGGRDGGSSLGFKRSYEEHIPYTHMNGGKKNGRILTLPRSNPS
Interleukin-1 receptor-associated kinase 1 (Homo sapiens), sequence (P51617 whole entry, looked up): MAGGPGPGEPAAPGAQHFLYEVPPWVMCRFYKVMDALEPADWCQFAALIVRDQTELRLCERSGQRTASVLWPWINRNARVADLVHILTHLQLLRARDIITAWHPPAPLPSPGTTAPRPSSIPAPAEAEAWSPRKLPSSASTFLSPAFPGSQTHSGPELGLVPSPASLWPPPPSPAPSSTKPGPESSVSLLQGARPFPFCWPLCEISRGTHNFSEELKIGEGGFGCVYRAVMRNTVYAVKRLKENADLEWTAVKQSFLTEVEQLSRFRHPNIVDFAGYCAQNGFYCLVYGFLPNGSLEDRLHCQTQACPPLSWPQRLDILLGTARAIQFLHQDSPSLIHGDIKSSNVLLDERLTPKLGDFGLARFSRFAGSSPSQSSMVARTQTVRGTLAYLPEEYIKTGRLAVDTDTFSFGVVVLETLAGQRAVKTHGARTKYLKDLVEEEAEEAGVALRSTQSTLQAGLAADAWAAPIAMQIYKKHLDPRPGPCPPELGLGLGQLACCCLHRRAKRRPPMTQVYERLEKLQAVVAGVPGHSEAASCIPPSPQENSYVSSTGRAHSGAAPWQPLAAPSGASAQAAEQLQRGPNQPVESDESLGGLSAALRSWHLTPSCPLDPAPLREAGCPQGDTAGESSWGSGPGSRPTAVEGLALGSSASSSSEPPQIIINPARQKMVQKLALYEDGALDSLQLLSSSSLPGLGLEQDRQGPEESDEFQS

With `CO[C@H]1[C@@H](OC)C[C@H](C)[C@@H](OC)C2=CC(=O)C=C(NC(=O)/C(C)=C/C=C/[C@H](OC)[C@@H](OC(N)=O)/C(C)=C/[C@@H]1C)C2=O`, the residual activity was 117% in assay [1]; 100% in [2]; 112% in assay [3]; 106% in assay [4]; 94% in assay [5]; 107% in [6]. Also, the residual activity in assay [7] is 99%; in assay [8], 133%; in assay [9], 79%; in assay [10], 106%; in assay [11], 107%; in assay [12] it was 114%. For the same compound, the residual activity was determined as 97% in assay [13]; 94% in assay [14]; 63% in assay [15]; 120% in assay [16]; 89% in assay [17]; 114% in assay [18]. The residual activity amounted to 100% in [19] and 113% in assay [20].

With `O=C1NC(=O)c2cc(Nc3ccc(F)cc3)c(Nc3ccc(F)cc3)cc21`, the residual activity was 103% in [1]; 94% in assay [2]; 85% in assay [3]; 83% in assay [4]; 63% in assay [5]; 99% in assay [6]. Also, the residual activity in [7] stood at 110%; in assay [8], 122%; in [9] it was 83%; in assay [10], 110%; in [11] it was 101%; in [12], 73%. Also, the residual activity in [13] is 119%; in assay [14], 100%; in assay [15], 68%; in assay [16], 117%; in [17] it was 79%; in assay [18] it was 112%. Also, the residual activity in [19] was found to be 84%.

Turning to `Cc1ccc(NC2=CC(=O)c3sc(C)nc3C2=O)cc1`, the residual activity stood at 90% in assay [1]; 102% in assay [2]; 96% in [3]; 105% in assay [4]; 110% in assay [5]; 85% in [6]. Moreover, the residual activity turned out to be 86% in assay [7]; 118% in [8]; 108% in assay [9]; 105% in assay [10]; 101% in assay [11]; 97% in [12]. Also, the residual activity in assay [13] is 104%; in assay [14] it was 113%; in [15], 107%; in [16], 112%; in [17], 92%; in [18], 100%. In addition, the residual activity in assay [19] is 106%; in assay [20] it was 83%.

As for `Oc1ccc(Nc2nc(-c3ccc(Cl)cc3)cs2)cc1`, the residual activity in assay [1] is 133%; in [2] it was 108%; in [3], 103%; in assay [4], 100%; in assay [5], 111%; in assay [6], 108%. For the same compound, the residual activity amounted to 97% in assay [7]; 115% in assay [8]; 85% in assay [9]; 104% in assay [10]; 95% in assay [11]; 106% in assay [12]. Besides, the residual activity in [13] came to 97%; in assay [14], 95%; in [15] it was 122%; in assay [16] it was 106%; in assay [17], 101%; in [18] it was 101%. The results for the residual activity in assay [19] and in [20] were 113% and 108%, respectively.

As to `Cn1cc(/C=C2\C(=O)Nc3ccc(S(N)(=O)=O)cc32)c2ccccc21`, the residual activity in assay [1] came to 95%; in assay [2] it was 66%; in assay [3] it was 64%; in assay [4], 1%; in [5], 15%; in [6] it was 0%. Further, the residual activity in assay [7] is -1%; in assay [8], 124%; in [9], 35%; in assay [10] it was 8%; in assay [11] it was 1%; in assay [12], 53%. Further, the residual activity in assay [13] was 21%; in [14] it was 45%; in assay [15] it was 11%; in assay [16], 109%; in assay [17], 95%; in [18], 98%. The residual activity in assay [19] worked out at 95%; in assay [20], 58%.

In the case of `Cn1cnc2cc3c(Nc4cccc(Br)c4)ncnc3cc21`, the residual activity in assay [1] turned out to be 103%; in assay [2] it was 102%; in assay [3], 100%; in assay [4] it was 102%; in assay [5], 73%; in assay [6], 77%. For the same compound, the residual activity in [7] worked out at 46%; in assay [8] it was 125%; in [9] it was 78%; in [10], 104%; in [11], 87%; in assay [12], 111%. Moreover, the residual activity is 99% in assay [13]; 102% in assay [14]; 108% in [15]; 98% in assay [16]; 77% in assay [17]; 112% in [18]. For the same compound, the residual activity in assay [19] was determined as 94%; in [20] it was 54%.

On to `COc1cccc(-c2cc(=O)c3ccccc3o2)c1N`, for which the residual activity in [1] came out at 94%; in assay [2], 96%; in [3], 92%; in assay [4], 98%; in [5], 96%; in assay [6] it was 109%. The residual activity in assay [7] was determined as 94%; in assay [8] it was 106%; in assay [9], 91%; in assay [10], 108%; in assay [11], 108%; in assay [12], 111%. Further, the residual activity in assay [13] turned out to be 107%; in [14] it was 113%; in assay [15], 108%; in assay [16] it was 106%; in [17], 101%; in [18], 102%. Moreover, the residual activity in assay [19] was found to be 100%; in assay [20] it was 84%.
